In all, about 5,500 compounds went through this assay and about 2,000 (36%) were called active. Inconclusive results (about 18%) are left out. No stated cut-off is given here; in the data, active means normalized growth mostly below about 0.91 (no sharp cut-off); inconclusive means no clear call, values can overlap the other calls; inactive means mostly above about 0.92. This is one part of the list.
Assay: chemical genetic growth profiling, strain panel (AID 1159580);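 further: tested at 20 µM; growth read once vehicle control cultures reached saturation at 30 °C; 1 = growth at the plate median or of vehicle wells; lower values mean less growth of the strain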
Details: S. cerevisiae deletion strains, growth OD

Measured: normalized growth

NC1CCN(O)C1=O (stereo not given)
inactive: locus YAL013W, strain DEP1, hits give low values 1.02 | locus YAL040C, strain CLN3, hits give low values 1.02 | locus YCL061C, strain MRC1 (second series), hits give low values 1.02 | locus YDR363W, strain ESC2, hits give low values 0.986 | locus YER002W, strain NOP16, hits give low values 1.01 | locus YGR078C, strain PAC10, hits give low values 1.02 | locus YNL175C, strain NOP13, hits give low values 1.01 | locus YNL197C, strain WHI3, hits give low values 0.997 | locus YNL224C, strain SQS1, hits give low values 1.02 | locus YOR083W, strain WHI5 (second series), hits give low values 0.985

From PubChem BioAssay AID1159580 (chemical genetic matrix, 2015)
